In the library only some 19% were active in any assay of this set; here they are far more common.
SW480 rerep – A quantitative high throughput screen for small molecules that induce DNA re-replication in SW480 colon adenocarcinoma cells | AID 624297, 2012 | SW480 DNA re-replication, Hoechst DNA content imaging, 48 h | Potency, µM (titrated, usually from 46.1 µM), for the others: at the top dose re-replication activation, actives largely listed as activators | 340,000 compounds, 1.8% hits; note: potency is the fitted concentration of half-maximal effect; % of control where 0% means no effect; nearly all actives have a fitted effect of over 55% in size
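Image-based read-out: total Hoechst fluorescence of nuclei (405 nm excitation, 500-530 nm emission), with hits raising the fraction of high-intensity nuclei. SW480 colon cells incubated 48 hr with compounds at 37 C.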
TDP1 cell CPT – qHTS for Inhibitors of human tyrosyl-DNA phosphodiesterase 1 (TDP1): qHTS in cells in presence of CPT. chicken DT40 Tdp1-/-;hTDP1 cells + 20 nM CPT, ATP luminescence, 48 h. Potency, µM (titrated, usually from 46.2 µM), without a hit: at the highest dose activity change, negative = growth inhibition, usual class: inhibitors. 420,000 compounds, 12% hits; note: potency is the fitted concentration of half-maximal effect; % is set by controls: 0 for no effect and ±100 for the full control effect; nearly all actives have a fitted effect of over 55% in size
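Chicken DT40 Tdp1-/- cells complemented with human TDP1, 400 cells/well, exposed to compounds plus 20 nM camptothecin for at least 48 h at 37 C; viability read as ATP content by CellTiter-Glo luminescence.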
DT40 TDP1 no CPT – qHTS for Inhibitors of human tyrosyl-DNA phosphodiesterase 1 (TDP1): qHTS in cells in absence of CPT; Potency, µM (highest dose often 46.2 µM), without a hit: at the top dose activity change, negative = growth inhibition, hits mostly inhibitors; AID 686978, 2013; DT40 Tdp1-/- hTDP1 cells, no CPT, ATP luminescence, 48 h; 420,000 compounds, 15% hits; note: potency is the fitted concentration of half-maximal effect; % is set by controls: 0 for no effect and ±100 for the full control effect; nearly all actives have a fitted effect of over 55% in size
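Camptothecin absent (DMSO only). Human TDP1-complemented DT40 knockout cells, 400 cells/well, 37 °C for minimum 48 hr; ATP measured via CellTiter-Glo, 30 min dark incubation, luminescence.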
Chronic BCR inh – qHTS Assay to Find Inhibitors of Chronic Active B-Cell Receptor Signaling | ABC-DLBCL IkBa-CBG/CBR reporter, luminescence ratio, 4 h | 340,000 compounds, 0.05% hits | Potency, µM (doses to about 46.1 µM), for the others: at the highest dose activity change, negative = inhibition, usual class: inhibitors; active = well fitted inhibition curve with a large enough effect in the signal ratio, with a control signal flat, not every such curve was filed as active; inconclusive = small, poorly fitted or top-dose-only effect, or effect the other way, or a change in a side signal; the % refers to the signal ratio;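 note: potency is the fitted concentration of half-maximal effect; plate controls were basal doxycycline-induced cells for no effect and cells given 10 µM MG132 for full effect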
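Compounds up to 46 uM were incubated four hours with TMD8 cells whose green CBG68 luciferase is fused to IkappaBalpha; red CBR luminescence normalised the signal, and concentration-effect curves were fitted to fusion, red and ratio data.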
MCF10A rerep – A quantitative high throughput screen for small molecules that induce DNA re-replication in MCF 10a normal breast cells; MCF 10A DNA re-replication, Hoechst nuclear intensity, 48 h; AID 624296, 2012; 350,000 compounds, 2.9% hits; Potency, µM (titrated, usually from 46.1 µM), inactives show top-dose activity, positive = re-replication, usual class: activators; note: potency is the fitted concentration of half-maximal effect; % of control where 0% means no effect; nearly all actives have a fitted effect of over 50% in size
IL1B secr inh – qHTS for Inhibitors of Inflammasome Signaling: IL-1-beta AlphaLISA Primary Screen | 360,000 compounds, 4.7% hits | THP-1 LPS/ATP IL-1B secretion, AlphaLISA, 16 h; stronger effect = lower value | activity change, % at 57.5 µM; in the data active = activity change below about -50%; inconclusive = mostly about -30% to -49%; note: % is set by controls: 0 for no effect and ±100 for the full control effect
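THP-1 cells pretreated 1 hr with compounds (up to 57.5 uM final), then stimulated with LPS (250 ng/mL final) plus ATP (1.25 mM final); secreted IL-1B measured by AlphaLISA after 16 hr, decreased signal indicating inhibition.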
* hit, by the source's call; ? = inconclusive; nt = not tested or not shown; [ ] = another dose, or the depositor's remark. Unless noted, calls come from the whole dose curve; as a rule, active = well fitted curve in the direction sought with a large enough effect; inconclusive = small, poorly fitted or top-dose-only effect, or another doubt; inactive = no such curve, though single readings can be large; an effect the other way counts as inactive or inconclusive.

SMILES	SW480 rerep	TDP1 cell CPT	DT40 TDP1 no CPT	Chronic BCR inh	MCF10A rerep	IL1B secr inh
O=C(NNc1c(F)c(F)cc(F)c1F)c1ccco1	-1%	-20%	2%	1%	9%	32
CCCCNc1nc2ccccc2c2nc(-c3ccccc3)nn12	nt	?	21µM*	nt	nt	nt
O=C(/C=C/c1ccco1)OCC(=O)N1CCCCC1	8%	-6%	-7%	-2%	14%	-2
COc1ccccc1C1NC(c2ccc3c(c2)OCO3)=CC(c2ccccc2O)N1 (centres undefined)	nt	11µM*	10µM*	nt	nt	nt
COc1ccc(C(OCC(O)CNCCc2ccc(S(N)(=O)=O)cc2)c2ccc(OC)cc2)cc1 (centres undefined)	29%	?	?	-9%	3%	-68*
Cc1ccc(NS(=O)(=O)c2cccc(C(=O)NC3CCN(Cc4ccccc4)CC3)c2)cc1	3%	4.1µM*	5.8µM*	nt	?	nt
CCN1C(=NCCc2cccs2)N[C@@H](c2cccs2)C(C(=O)OC)=C1C	-3%	6.5µM*	21µM*	?	0%	-13
COc1ccc(N2C(=O)CCSC23C(=O)N(Cc2ccc(F)cc2)c2ccccc23)cc1Cl (centres undefined)	nt	9.2µM*	8.2µM*	nt	nt	nt
CCn1c(SCc2nc(-c3ccccc3)no2)nnc1-c1ccco1	-13%	-5%	?	-13%	13%	-3
Oc1cccc(Nc2c3ccccc3nc3ccccc23)c1	7%	1.2µM*	1.8µM*	?	?	-25
CCc1nc2c(OCc3ccc(C(=O)OC)cc3)cccn2c1N(C)C(=O)c1ccc(C)cc1	nt	23µM*	18µM*	nt	nt	20
ClC(Cl)c1nnc(-c2ccccc2)c(-c2c[nH]c3ccccc23)n1	1%	3.7µM*	?	-14%	26µM*	0
CCOC(=O)C1=C(C)N=c2s/c(=C/c3ccc(OCC(=O)O)c(OC)c3)c(=O)n2C1c1ccc(Cl)cc1 (centres undefined)	-1%	3%	?	nt	?	-16
COc1ccc(N2CCN(C(=O)c3ccc(CS(=O)c4cccc(Cl)c4)o3)CC2)cc1 (centres undefined)	nt	16µM*	15µM*	nt	nt	-10
O=C(Nc1ccc(Cl)c(C(F)(F)F)c1)C1Cc2c(-c3ccccc3)ccnc2O1 (centres undefined)	nt	?	?	nt	nt	-1
Cc1ccc(Nc2nc(N)nc(CN3CCN(Cc4ccc5c(c4)OCO5)CC3)n2)cc1	1%	18µM*	18µM*	1%	4%	?
O=C1C(=Cc2ccccn2)CCc2ccccc21	nt	15µM*	4.1µM*	nt	nt	-108*
Cc1ncc2c(c1CNS(=O)(=O)c1cccs1)CCN(C(=O)/C=C/c1cc(F)cc(F)c1)C2	nt	-6%[9.04 µM]	23µM*	nt	nt	nt
CC(=O)OC1CCC2(C)C(CCC3C2CC(=O)C2(C)C3CC(C(C(C)=O)C(C)=O)C2C(C)=O)C1 (centres undefined)	1%	?	?	nt	-1%	16
CCOc1cc(Br)c(C=O)cc1OCC	13µM*	5.2µM*	6.5µM*	?	?	84
CN(CC(=O)Nc1cccnc1)S(=O)(=O)c1ccccc1	-1%	-24%	-8%	-2%	18%	3
Cc1ccc(NC(=O)CCC(=O)N/N=C/c2ccccc2O)cc1	11%	10µM*	15µM*	?	1%	112
COc1cc(=O)n2c(c1C(=O)NCc1ccco1)CCN(C(=O)c1ccccc1-c1ncc[nH]1)CC2	nt	22%	-2%	nt	nt	nt
Cc1onc(-c2ccccc2)c1C(=O)N1CCN(c2ccccc2F)CC1	-15%	?	?	-7%	-9%	18
Cc1ccc2cc(C#N)c(NCCNC(=O)C3CC3)nc2c1C	?	15µM*	7.3µM*	1%	?	?
SMILES	SW480 rerep	TDP1 cell CPT	DT40 TDP1 no CPT	Chronic BCR inh	MCF10A rerep	IL1B secr inh
O=c1cnn(Cc2ccc(Cl)c(Cl)c2)c2ccccc12	-14%	21µM*	15µM*	-1%	8%	-25
COc1ccc(C(=O)O/N=C(\N)c2ccccc2)c(OC)c1	?	?	?	?	2%	-2
CC(=O)N1CC(C(=O)Nc2ccc3c(c2)OCO3)Oc2ccccc21 (centres undefined)	-1%	-11%	-1%	-9%	7%	7
O=C(CCC(=O)c1ccc(Cl)cc1)OCn1nnc2ccccc2c1=O	2%	-17%	2%	-1%	-3%	0
Cn1nc(-c2ccccc2F)c2cc(C(=O)N3CCN(c4ccccc4F)CC3)sc21	nt	4.1µM*	7.3µM*	nt	nt	nt
CC(C)c1ccc(NC(=O)Nc2nc(C(C)N)cs2)cc1 (centres undefined)	nt	15µM*	15µM*	nt	nt	?
COc1ccc2nc(-n3c(O)c(C4=c5ccccc5=NC4=O)[nH]c3=S)sc2c1	0%	?	23µM*	?	4%	-6
Cc1ccc(C2CC(c3cccc(C)c3)n3ncnc3N2)cc1 (centres undefined)	-5%	15µM*	?	1%	8%	-10
CCCN1CCN(CCNC(=O)Nc2cc(C)ccc2C)CC1	-9%	-6%	-19%	1%	-4%	-7
O=S(=O)(Cc1ccc(Cl)cc1)c1ccccc1-c1nnc(-c2ccc(Cl)cc2)o1	-6%	?	?	-13%	8%	24
N#CC1(NC(=O)CN2CCN(S(=O)(=O)c3ccccc3F)CC2)CCCC1	-12%	-7%	4%	?	0%	14

Assay outcomes (PubChem BioAssay)
